Columns and labels:
Assay in all cases: DAPPL (digital affinity profiling via proximity ligation, sequencing); 10 mM Tris-HCl pH 7.5, 50 mM NaCl, 1 mM DTT, 4% glycerol, room temperature, 30 min; GST-TFs on glutathione beads, 16-mer random dsDNA library, 0.1% formaldehyde crosslink after washing; high values mean tight binding
Details in all cases: protein: recombinant; tags: N-terminal GST; dsDNA, one strand shown
ELK1 = target: T1, ELK1 (Homo sapiens, UniProt P19419 1-428)
T1 sequence: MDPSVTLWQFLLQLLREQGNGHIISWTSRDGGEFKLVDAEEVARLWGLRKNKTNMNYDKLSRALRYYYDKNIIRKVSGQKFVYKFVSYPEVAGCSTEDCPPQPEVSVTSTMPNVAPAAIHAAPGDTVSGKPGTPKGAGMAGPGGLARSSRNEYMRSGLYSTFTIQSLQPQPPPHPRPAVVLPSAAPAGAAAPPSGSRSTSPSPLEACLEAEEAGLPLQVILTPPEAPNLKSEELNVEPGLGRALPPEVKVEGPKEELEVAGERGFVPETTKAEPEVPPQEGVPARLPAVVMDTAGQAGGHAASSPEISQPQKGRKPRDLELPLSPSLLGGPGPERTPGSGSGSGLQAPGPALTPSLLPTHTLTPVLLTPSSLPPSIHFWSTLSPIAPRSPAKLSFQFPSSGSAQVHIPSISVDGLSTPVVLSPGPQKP
Outline: (§1)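 Pools were built from human transcription factors expressed in yeast as GST fusions, captured on glutathione beads and DNA-barcoded, along with a tag-only sample. Incubation with 200 nmole of a 16-mer random double-stranded DNA library lasted 30 min at room temperature in Tris/NaCl/DTT/glycerol buffer, and was followed by washing, 0.1% formaldehyde crosslinking, proximity ligation, PCR amplification and Illumina NextSeq500 sequencing. Binding signal is the quotient of each hexamer's read frequency for a factor and its frequency for the tag-only sample.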

GABPA = target: T2, GABPA (Homo sapiens, UniProt Q06546 1-454)
T2 sequence: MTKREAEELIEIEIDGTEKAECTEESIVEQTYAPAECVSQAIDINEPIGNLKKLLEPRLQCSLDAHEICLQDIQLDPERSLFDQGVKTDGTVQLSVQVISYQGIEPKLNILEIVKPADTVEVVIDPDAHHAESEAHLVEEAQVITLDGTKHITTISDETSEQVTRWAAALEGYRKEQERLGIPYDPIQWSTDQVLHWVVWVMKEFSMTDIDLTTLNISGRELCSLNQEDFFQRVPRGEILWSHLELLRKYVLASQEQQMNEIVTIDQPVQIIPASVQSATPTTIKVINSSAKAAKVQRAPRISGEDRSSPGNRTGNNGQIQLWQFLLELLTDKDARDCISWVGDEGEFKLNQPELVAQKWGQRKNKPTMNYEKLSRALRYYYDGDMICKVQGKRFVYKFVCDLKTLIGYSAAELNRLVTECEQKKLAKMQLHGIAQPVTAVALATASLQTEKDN
Outline: as §1

ELF3 = target: T3, ELF3 (Homo sapiens, UniProt P78545 1-371)
T3 sequence: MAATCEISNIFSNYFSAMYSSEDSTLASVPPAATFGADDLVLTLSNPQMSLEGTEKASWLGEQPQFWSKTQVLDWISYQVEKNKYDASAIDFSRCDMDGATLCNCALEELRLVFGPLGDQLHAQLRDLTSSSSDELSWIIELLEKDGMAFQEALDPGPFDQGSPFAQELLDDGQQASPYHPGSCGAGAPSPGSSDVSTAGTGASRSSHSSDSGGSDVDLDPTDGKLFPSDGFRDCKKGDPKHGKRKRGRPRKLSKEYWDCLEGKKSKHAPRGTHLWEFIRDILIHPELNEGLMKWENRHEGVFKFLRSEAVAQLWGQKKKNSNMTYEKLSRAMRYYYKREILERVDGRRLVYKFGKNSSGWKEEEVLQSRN
Outline: as §1

CRX = CRX (Homo sapiens, UniProt O43186 1-299)
Outline: as §1

ETV1 = ETV1 (Homo sapiens, UniProt P50549 1-477)
Outline: as §1

ERF = target: T4, ERF (Homo sapiens, UniProt P50548 1-548)
T4 sequence: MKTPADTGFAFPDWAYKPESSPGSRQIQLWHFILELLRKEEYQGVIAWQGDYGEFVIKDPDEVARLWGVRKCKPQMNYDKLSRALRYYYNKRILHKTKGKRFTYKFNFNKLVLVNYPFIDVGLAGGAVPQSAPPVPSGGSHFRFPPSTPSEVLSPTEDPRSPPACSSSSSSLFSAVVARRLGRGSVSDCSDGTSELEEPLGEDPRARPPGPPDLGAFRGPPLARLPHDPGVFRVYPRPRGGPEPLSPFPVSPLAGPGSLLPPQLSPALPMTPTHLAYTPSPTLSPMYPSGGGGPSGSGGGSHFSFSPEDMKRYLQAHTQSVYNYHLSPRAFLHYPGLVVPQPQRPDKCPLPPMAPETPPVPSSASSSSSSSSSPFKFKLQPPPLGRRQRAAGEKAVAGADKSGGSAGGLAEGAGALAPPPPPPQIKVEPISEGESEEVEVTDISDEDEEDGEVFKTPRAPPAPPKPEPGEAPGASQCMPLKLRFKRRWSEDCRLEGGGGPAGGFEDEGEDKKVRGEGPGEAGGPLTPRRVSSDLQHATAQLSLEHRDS
Outline: as §1

SPDEF = target: T5, SPDEF (Homo sapiens, UniProt O95238 1-335)
T5 sequence: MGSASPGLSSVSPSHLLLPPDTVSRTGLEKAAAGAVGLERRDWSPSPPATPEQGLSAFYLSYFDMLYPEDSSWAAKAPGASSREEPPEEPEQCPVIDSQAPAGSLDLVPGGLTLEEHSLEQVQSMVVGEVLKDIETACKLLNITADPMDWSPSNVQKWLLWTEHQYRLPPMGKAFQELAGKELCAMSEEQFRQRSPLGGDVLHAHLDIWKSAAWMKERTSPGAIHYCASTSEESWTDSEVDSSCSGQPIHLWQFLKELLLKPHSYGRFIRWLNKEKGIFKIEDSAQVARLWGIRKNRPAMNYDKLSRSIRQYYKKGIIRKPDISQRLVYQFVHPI
Outline: as §1

ELF5 = target: T6, ELF5 (Homo sapiens, UniProt Q9UKW6-2 1-255)
T6 sequence: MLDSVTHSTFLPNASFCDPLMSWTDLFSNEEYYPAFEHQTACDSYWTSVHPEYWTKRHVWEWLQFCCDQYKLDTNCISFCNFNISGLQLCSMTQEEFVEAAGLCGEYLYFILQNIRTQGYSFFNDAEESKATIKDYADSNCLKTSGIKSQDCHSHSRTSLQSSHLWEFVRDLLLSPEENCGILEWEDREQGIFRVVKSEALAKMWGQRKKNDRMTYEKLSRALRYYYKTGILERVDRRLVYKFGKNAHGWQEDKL
Outline: as §1

ETV6 = ETV6 (Homo sapiens, UniProt P41212 1-452)
Outline: as §1

ELF1 = ELF1 (Homo sapiens, UniProt P32519 1-619)
Outline: as §1

ELK3 = target: T7, ELK3 (Homo sapiens, UniProt P41970 1-407)
T7 sequence: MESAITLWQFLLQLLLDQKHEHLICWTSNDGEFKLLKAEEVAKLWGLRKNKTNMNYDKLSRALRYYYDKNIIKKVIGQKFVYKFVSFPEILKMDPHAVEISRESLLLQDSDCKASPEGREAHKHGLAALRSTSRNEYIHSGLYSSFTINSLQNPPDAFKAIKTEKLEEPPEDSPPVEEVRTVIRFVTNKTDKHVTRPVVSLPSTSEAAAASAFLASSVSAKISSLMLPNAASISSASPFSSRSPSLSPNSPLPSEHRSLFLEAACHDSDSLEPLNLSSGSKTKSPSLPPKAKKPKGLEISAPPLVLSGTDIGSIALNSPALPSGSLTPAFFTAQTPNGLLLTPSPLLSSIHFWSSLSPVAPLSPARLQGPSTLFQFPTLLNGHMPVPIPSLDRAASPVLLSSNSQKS
Outline: as §1

ELK4 = target: T8, ELK4 (Homo sapiens, UniProt P28324-2 1-405)
T8 sequence: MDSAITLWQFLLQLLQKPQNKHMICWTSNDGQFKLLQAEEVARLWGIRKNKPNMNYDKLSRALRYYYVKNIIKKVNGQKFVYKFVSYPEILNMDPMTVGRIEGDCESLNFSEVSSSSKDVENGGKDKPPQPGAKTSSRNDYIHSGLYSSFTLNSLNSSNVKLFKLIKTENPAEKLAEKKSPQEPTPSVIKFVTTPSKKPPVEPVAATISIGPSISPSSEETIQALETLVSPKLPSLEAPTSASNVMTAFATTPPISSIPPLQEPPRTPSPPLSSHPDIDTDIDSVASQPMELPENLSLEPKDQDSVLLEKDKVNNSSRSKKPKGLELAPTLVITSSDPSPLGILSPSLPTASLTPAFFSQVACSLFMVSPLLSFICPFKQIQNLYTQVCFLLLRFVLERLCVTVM
Outline: as §1

ETV2 = target: T9, ETV2 (Homo sapiens, UniProt O00321 1-342)
T9 sequence: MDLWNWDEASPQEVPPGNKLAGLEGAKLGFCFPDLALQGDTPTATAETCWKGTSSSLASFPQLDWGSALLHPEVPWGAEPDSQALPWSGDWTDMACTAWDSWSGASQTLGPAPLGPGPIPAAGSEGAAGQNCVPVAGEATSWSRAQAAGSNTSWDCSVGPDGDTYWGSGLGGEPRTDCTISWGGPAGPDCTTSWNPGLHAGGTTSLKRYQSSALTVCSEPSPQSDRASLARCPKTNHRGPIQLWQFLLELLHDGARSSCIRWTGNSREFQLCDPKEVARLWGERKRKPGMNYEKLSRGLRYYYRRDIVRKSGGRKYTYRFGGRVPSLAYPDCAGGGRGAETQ
Outline: as §1

Sequence of ETV1 (P50549 whole entry): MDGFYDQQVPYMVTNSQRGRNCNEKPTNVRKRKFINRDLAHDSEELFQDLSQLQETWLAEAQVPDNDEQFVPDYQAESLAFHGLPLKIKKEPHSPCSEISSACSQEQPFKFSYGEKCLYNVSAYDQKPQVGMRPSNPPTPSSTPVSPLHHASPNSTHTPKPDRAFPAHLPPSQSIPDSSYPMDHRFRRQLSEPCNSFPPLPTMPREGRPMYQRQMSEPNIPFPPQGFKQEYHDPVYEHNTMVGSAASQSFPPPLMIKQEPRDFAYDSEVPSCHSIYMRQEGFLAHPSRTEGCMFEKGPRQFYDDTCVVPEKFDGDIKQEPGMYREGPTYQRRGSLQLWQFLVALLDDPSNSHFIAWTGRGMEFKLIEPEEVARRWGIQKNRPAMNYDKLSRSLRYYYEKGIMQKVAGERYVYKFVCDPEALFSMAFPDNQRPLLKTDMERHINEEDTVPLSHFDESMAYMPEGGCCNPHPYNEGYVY
Sequence of ELF1 (P32519 whole entry): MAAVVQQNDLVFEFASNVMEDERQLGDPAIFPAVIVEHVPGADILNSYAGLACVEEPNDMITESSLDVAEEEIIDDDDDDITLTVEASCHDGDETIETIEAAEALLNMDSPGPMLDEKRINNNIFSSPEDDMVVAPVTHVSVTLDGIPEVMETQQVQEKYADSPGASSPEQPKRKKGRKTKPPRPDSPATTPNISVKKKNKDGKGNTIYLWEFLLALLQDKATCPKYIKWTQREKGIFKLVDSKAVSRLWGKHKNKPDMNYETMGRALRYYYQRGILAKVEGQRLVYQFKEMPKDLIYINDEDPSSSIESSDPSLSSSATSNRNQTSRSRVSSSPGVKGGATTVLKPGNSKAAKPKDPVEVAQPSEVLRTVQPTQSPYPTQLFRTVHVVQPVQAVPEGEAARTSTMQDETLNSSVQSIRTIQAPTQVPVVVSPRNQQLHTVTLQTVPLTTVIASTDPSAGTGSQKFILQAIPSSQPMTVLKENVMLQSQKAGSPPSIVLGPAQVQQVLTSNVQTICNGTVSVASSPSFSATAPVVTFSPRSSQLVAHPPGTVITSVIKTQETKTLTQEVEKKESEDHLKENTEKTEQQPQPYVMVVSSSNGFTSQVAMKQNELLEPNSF
Sequence of ETV6 (P41212 whole entry): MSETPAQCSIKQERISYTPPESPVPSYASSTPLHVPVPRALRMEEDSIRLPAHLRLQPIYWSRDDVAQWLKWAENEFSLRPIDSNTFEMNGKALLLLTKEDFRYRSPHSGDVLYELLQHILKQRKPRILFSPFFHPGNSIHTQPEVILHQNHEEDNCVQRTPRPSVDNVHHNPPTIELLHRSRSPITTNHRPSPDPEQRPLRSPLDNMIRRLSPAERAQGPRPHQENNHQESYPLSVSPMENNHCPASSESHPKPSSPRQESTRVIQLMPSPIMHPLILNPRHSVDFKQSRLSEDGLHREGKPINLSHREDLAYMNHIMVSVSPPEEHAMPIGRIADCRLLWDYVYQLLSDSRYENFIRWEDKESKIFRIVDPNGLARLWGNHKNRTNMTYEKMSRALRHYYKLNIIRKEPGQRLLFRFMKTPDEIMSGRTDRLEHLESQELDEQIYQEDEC
Sequence of CRX (O43186 whole entry): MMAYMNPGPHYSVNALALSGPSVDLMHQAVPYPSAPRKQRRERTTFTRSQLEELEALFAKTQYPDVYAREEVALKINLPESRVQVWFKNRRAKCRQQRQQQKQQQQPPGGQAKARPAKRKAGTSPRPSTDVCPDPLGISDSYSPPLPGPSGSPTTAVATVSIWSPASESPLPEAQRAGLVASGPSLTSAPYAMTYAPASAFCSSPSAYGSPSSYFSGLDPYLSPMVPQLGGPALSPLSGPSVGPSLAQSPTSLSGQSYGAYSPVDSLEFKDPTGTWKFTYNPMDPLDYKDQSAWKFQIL

Row | Sequence | binding signal (ELK1) | binding signal (GABPA) | binding signal (ELF3) | binding signal (CRX) | binding signal (ETV1) | binding signal (ERF) | binding signal (SPDEF) | binding signal (ELF5) | binding signal (ETV6) | binding signal (ELF1) | binding signal (ELK3) | binding signal (ELK4) | binding signal (ETV2)
1 | AGGTAA | 1.03 fold enrichment (6-mer frequency, TF over GST control) | 1.02 fold enrichment (6-mer frequency, TF over GST control) | 1.11 fold enrichment (6-mer frequency, TF over GST control) | 1.14 fold enrichment (6-mer frequency, TF over GST control) | 1.02 fold enrichment (6-mer frequency, TF over GST control) | 1.06 fold enrichment (6-mer frequency, TF over GST control) | 1 fold enrichment (6-mer frequency, TF over GST control) | 1.01 fold enrichment (6-mer frequency, TF over GST control) | 1.02 fold enrichment (6-mer frequency, TF over GST control) |  |  |  | 
2 | TGAACG |  |  | 1.16 fold enrichment (6-mer frequency, TF over GST control) |  | 1.02 fold enrichment (6-mer frequency, TF over GST control) |  |  |  |  | 1.01 fold enrichment (6-mer frequency, TF over GST control) | 1.06 fold enrichment (6-mer frequency, TF over GST control) | 1.02 fold enrichment (6-mer frequency, TF over GST control) | 1.02 fold enrichment (6-mer frequency, TF over GST control)

Reference: publication PMC7862700, “An all-to-all approach to the identification of sequence-specific readers for epigenetic DNA modifications on cytosine”
